# Measurements from PubChem BioAssay.
# “And” between values parts separate entries of the source, which are not always exact repeats. Equal values may be shown once. The source made the active and inactive calls.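 The calls were made as follows, unless noted: active = at least 20% inhibition of 6-phosphogluconate dehydrogenase activity; inactive = the rest.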
# How the values were obtained:
# [1] = compounds altering circadian rhythm period length – cell-based, LOPAC library, luminescence reporter (AID 2774; call rule not given here;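 also: values are relative to mean of DMSO wells on each plate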); settings: circadian reporter cells, at 7 µM, actives lie on both sides
# [2] = Wnt pathway potentiators raising nuclear beta-catenin – imaging, WNT3A-conditioned medium, mouse C2C12, NPC library, primary screen (AID 1117326; in the data active = nuclear beta-catenin stimulation mostly above about 4.2%, no sharp cut-off; inactive = mostly below about 10%); settings: stronger effect = higher value
# [3] = stimulators of insulin release from INS-1E, primary screen, cell-based, 5 mM glucose, NPC library (AID 1117329;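 active = compound raises insulin release from rat beta cells at 5 mM glucose, no numeric limit stated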); settings: rat INS-1E insulin secretion, at 10 µM, stronger effect = higher value
# [4] = growth inhibition of GSK3B-pretreated HCT116 cells – cell-based, CellTiter-Glo, 0.2 to 20 µM (AID 1117336;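 active = compounds lowering colon cancer cell viability after pretreatment blocking the GSK3B kinase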); settings: HCT116 viability after GSK3B inhibitor, at 20 µM, stronger effect = higher value
# [5] = inhibition of endothelial tube formation, primary screen, imaging, VEGF stimulated, CD31 staining, tube area, NPC library (AID 1117340;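 active = compound that reduces growth-factor-driven endothelial tube area in a mixed cell culture, no cutoff stated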); settings: VEGF-stimulated ADSC/ECFC co-culture, at 10 µM, stronger effect = higher value
# [6] = GLP1 release stimulators, primary, NCI-H716, NPC library (AID 1117341;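 active = compound raises GLP1 secretion from the human gut endocrine cells, with no numeric limit stated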); settings: NCI-H716 cells, at 10 µM, stronger effect = higher value
# [7] = HCT116 colon cancer cell growth inhibition, primary screen, CellTiter-Glo luminescence, NPC library (AID 1117342;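 active = compounds that lower survival of HCT116 colon cancer cells in the luminescence readout, no numeric limit stated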); settings: at 20 µM (top of the series)
# [8] = reduced SW480 viability measured with CellTiter-Glo, NPC library, primary (AID 1117343;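 active = compounds that lower viability of the colon cancer cells in the luminescence readout, with no numeric limit stated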); settings: CellTiter-Glo luminescence; at 20 µM (top of the series)
# [9] = NPC library primary testing for decreased DLD-1 cell viability via CellTiter-Glo (AID 1117346;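 active = compounds that lower survival of DLD-1 colon cancer cells in the luminescence readout, no cutoff given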); settings: DLD-1 viability, CellTiter-Glo luminescence; at 20 µM (top of the series)
# [10] = compounds altering viability of human ES cells (AID 493140; call rule not given here;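 also: cells exposed to compounds for four days before counting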); settings: human embryonic stem cell survival screen; stronger effect = higher value
# [11] = tested on: Hepatitis C virus NS3 helicase; test: blockers of NS3h binding to ssDNA – biochemical, fluorescence polarization, LOPAC1280 library, primary screen (AID 687035; in the data active = inhibition above about 37%); settings: Purified HCV NS3 helicase, Cy5-dT15 ssDNA binding fluorescence polarization; stronger effect = higher value; concentration not given here
# [12] = MELAS cybrid and Rieske KO viability enhancers – cell-based, MELAS cybrids, Rieske KO mouse fibroblasts, CellTiter-Glo, primary screen (AID 1508586;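 active = mean z-score across replicates of 1.96 or higher in either the MELAS or the Rieske mutant cell line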;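 also: z relative to plate mean and SD of compound and empty wells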); settings: low glucose
# [13] = target: NAD(+) hydrolase SARM1 (Homo sapiens) (UniProt Q6SZW1); test: blocking NAD cleavage by SARM1 SAM-TIR – cell lysate, NAD-Glo luminescence (AID 1508614;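 active = compound whose remaining NAD level is above about 45 nM, limit read from the data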;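 also: higher remaining NAD means stronger inhibition of SARM1 NADase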); settings: SAM-TIR HEK293T lysate NADase, at 1 µM, stronger effect = higher value
# Chain of NAD(+) hydrolase SARM1 (Homo sapiens) (Q6SZW1 whole entry, looked up): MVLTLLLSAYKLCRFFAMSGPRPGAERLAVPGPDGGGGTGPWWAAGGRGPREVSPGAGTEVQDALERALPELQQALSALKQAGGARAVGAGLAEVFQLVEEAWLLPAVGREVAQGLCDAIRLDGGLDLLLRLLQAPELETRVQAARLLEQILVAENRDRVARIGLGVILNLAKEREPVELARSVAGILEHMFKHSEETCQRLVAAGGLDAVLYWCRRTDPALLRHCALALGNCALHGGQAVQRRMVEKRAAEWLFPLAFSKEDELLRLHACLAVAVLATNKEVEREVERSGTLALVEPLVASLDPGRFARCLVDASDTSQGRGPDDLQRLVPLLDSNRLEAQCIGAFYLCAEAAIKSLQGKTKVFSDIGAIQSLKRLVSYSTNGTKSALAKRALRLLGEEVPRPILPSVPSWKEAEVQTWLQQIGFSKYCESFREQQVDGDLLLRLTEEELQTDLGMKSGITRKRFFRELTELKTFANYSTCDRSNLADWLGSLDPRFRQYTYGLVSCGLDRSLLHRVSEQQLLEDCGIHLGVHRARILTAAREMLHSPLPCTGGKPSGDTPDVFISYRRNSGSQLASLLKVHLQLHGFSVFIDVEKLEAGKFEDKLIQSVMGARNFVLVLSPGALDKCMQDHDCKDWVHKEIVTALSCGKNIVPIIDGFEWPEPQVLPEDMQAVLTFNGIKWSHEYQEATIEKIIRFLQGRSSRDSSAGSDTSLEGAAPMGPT
# [14] = EMT-state selective cytotoxicity in co-culture – imaging, PC-3E GFP, TEM4-18 mCherry, primary screen (AID 1345086;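 active = compounds killing one labelled cell type while sparing the other, by normalised counts and ratio limits, not self-fluorescent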;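 as to all read-outs here: cells exposed to compound for 72 h before imaging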;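 as to red/green cell ratio (normalised): normalised mesenchymal count divided by normalised epithelial count so high means epithelial killing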); settings: PC-3E GFP / TEM4-18 mCherry co-culture, imaging cell counts, at 1 µM; for red/green cell ratio (normalised): actives lie on both sides
# [15] = target: 6-phosphogluconate dehydrogenase, decarboxylating (Homo sapiens) (UniProt P52209); test: inhibition of human phosphogluconate dehydrogenase – biochemical, recombinant enzyme, NADPH absorbance, primary screen (AID 1159550); settings: recombinant 6PGD, NADPH absorbance 341 nm; at 10 µM; stronger effect = higher value
# Chain of 6-phosphogluconate dehydrogenase, decarboxylating (Homo sapiens) (P52209 whole entry, looked up): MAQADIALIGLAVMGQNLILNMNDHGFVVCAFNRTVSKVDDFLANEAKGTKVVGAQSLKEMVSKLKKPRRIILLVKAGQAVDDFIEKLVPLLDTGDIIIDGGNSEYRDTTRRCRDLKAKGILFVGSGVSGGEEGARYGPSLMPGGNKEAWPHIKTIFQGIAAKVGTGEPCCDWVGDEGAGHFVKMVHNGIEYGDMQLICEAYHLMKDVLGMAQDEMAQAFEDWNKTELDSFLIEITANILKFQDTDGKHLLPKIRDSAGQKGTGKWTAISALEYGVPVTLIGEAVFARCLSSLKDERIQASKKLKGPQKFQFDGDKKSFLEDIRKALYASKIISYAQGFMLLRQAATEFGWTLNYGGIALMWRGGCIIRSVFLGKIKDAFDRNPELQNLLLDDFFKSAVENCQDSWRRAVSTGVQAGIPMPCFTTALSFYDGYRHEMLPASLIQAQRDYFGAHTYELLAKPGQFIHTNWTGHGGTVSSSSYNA
# [16] = tested on: Aerobactin synthetase IucA (Klebsiella pneumoniae, hypervirulent); test: biochemical IucA inhibition screen of LOPAC library by absorbance (AID 1346212; call rule not given here;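 also: 100% = no compound wells and 0% = no enzyme wells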); settings: IucA enzyme assay, absorbance (OD) readout; stronger effect = lower value;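 tested at 8 µM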
# [17] = viability loss with induced miR-34 in A549 – imaging, A549 dox-inducible miR-34, nuclei and caspase counts, primary screen (AID 1347080;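 active = compounds whose cell count with miR-34 switched on is under 0.7 times the count with it off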); settings: A549 miR-34 inducible, Hoechst nuclei count, 48 h
# [18] = galactose survival enhancers in mitochondrial complex I cybrids – cell-based, galactose medium, ATP luminescence, primary screen (AID 1645843;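 active = z-score of at least 1.8 in each of two replicates, scored against plate mean and spread of sample wells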;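 also: positive z means more ATP and so rescue of galactose-driven cybrid death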); settings: complex I mutant cybrid cells, 72 h, stronger effect = higher value
# [19] = P. berghei load reduction in hepatocytes – cell-based, HepG2, luciferase luminescence, HepG2 viability, primary screen (AID 624349; in the data active = parasite load remaining mostly below about 12%, no sharp cut-off; inactive = mostly above about 10%;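 also: 100% = mean of DMSO negative control wells on the same plate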); settings: P. berghei liver stage in HepG2, luciferase luminescence, concentration not given here; parasite load remaining: stronger effect = lower value; viability: measured here: HepG2 viability without parasites
# [20] = MELAS cybrid survival, CellTiter-Glo 48 h, stronger effect = higher value
# [21] = Rieske KO mouse fibroblast survival, CellTiter-Glo 72 h
# [22] = measured here: epithelial PC-3E GFP cell survival
# [23] = measured here: mesenchymal TEM4-18 mCherry cell survival
# [24] = measured here: relative caspase fold change +Dox/-Dox
# [25] = measured here: total cells with miR-34 induction, stronger effect = lower value
# [26] = measured here: total cells without miR-34 induction
structure (smiles),measurement,setting,value
C[C@]12CCC(=O)C=C1CC[C@@H]1[C@@H]2CC[C@]2(C)C(=O)CC[C@@H]12,period change,[1],0.09 h (inactive)
same,nuclear beta-catenin stimulation,[2]; at 10 µM,-0.1% (inactive)
same,nuclear beta-catenin stimulation,"[2]; stimulation, at 2 µM",-1.6%
same,insulin secretion stimulation,[3],2.4% (inactive)
same,viability decrease,[4],64.9% (active)
same,tube area decrease,[5],-7% (inactive)
same,GLP1 secretion stimulation,[6],-2.7% (inactive)
same,inhibition of viability,[7],68.5% (active)
same,viability decrease (inhibition),[8],23.5% (inactive)
same,viability decrease (inhibition),[9],45.9% (inactive)
CN1C[C@H](CNC(=O)OCc2ccccc2)C[C@@H]2c3cccc4c3c(cn4C)C[C@H]21,period change,[1],0.135 h (inactive)
same,survival,[10],2.67 (inactive)
same,inhibition,[11],-2% (inactive)
same,z-score,[12]; [20],0.443 (inactive)
same,z-score,[12]; [21],0.114
same,remaining NAD,[13],10 nM (inactive)
CN(C)C(=S)SSC(=S)N(C)C,red/green cell ratio (normalised),[14],1.29 (inactive)
same,normalised cell number,[14]; [22],0.66
same,normalised cell number,[14]; [23],0.85
same,remaining NAD,[13],48 nM (active)
COc1ccc2c(c1OC)C(=O)O[C@H]2[C@@H]1c2cc3c(cc2CCN1C)OCO3,period change,[1],-0.14 h (inactive)
same,inhibition,[11],-3% (inactive)
COP(=S)(OC)Oc1ccc(Sc2ccc(OP(=S)(OC)OC)cc2)cc1,red/green cell ratio (normalised),[14],0.91 (inactive)
same,normalised cell number,[14]; [22],1.08
same,normalised cell number,[14]; [23],0.98
c1ccc2c(c1)Sc1ccccc1N2CC1CN2CCC1CC2 (configuration not stated),z-score,[12]; [20],-0.772 (inactive)
same,z-score,[12]; [21],-0.213
O=C1CC[C@@]2(O)[C@H]3Cc4ccc(O)c5c4[C@@]2(CCN3CC2CC2)[C@H]1O5,survival,[10],16.1 (inactive)
same,inhibition,[15],9.6% (inactive)
same,remaining activity,[16],118% (inactive)
same,fold change,[17]; stronger effect = lower value,0.971 (inactive) and 0.94 (inactive) and 0.843 (inactive)
same,fold change,[17]; [24],1.34 and 1.14 and 0.908
same,cell count,[17]; [25],11000 and 9230 and 9370
same,cell count,[17]; [26],11300 and 9820 and 11100
same,z-score,[12]; [20],0.477 (inactive) and 0.601 (inactive)
same,z-score,[12]; [21],0.069 and -0.0949
same,remaining NAD,[13],10 nM (inactive)
same,z-score,[18],0.66 (inactive) and 0.275 (inactive)
COc1ccc2[nH]cc(CCN)c2c1,period change,[1],-0.125 h (inactive)
same,parasite load remaining,[19],58.9% (inactive)
same,viability,[19],68.9%
same,inhibition,[11],-2% (inactive)
same,inhibition,[15],0.367% (inactive)
same,red/green cell ratio (normalised),[14],0.84 (inactive)
same,normalised cell number,[14]; [22],1.18
same,normalised cell number,[14]; [23],0.99
same,remaining activity,[16],109% (inactive)
same,fold change,[17]; stronger effect = lower value,1.03 (inactive) and 0.901 (inactive)
same,fold change,[17]; [24],1.64 and 1.2
same,cell count,[17]; [25],10600 and 8900
same,cell count,[17]; [26],10300 and 9880
same,z-score,[18],0.225 (inactive) and 0.515 (inactive)
COc1ccc(C(c2ccc(OC)cc2)C(Cl)(Cl)Cl)cc1,inhibition,[15],-1.01% (inactive)
O=c1ccc2cc(O[C@@H]3O[C@H](CO)[C@@H](O)[C@H](O)[C@H]3O)c(O)cc2o1,parasite load remaining,[19],71.6% (inactive)
same,viability,[19],71.7%
same,inhibition,[15],-2.58% (inactive)
same,red/green cell ratio (normalised),[14],1.25 (inactive)
same,red/green cell ratio (normalised),"[14]; counts scaled to control wells, 1 = unselective",0.97 (inactive)
same,normalised cell number,[14]; [22],0.87 and 1.04
same,normalised cell number,[14]; [23],1.09 and 1
C=C[C@H]1CN2CC[C@H]1C[C@@H]2[C@@H](O)c1ccnc2ccccc12,parasite load remaining,[19],63% (inactive)
same,viability,[19],116%
same,inhibition,[15],-5.19% (inactive)
same,fold change,"[17]; stronger effect = lower value, cell number ratio, induced over uninduced",0.868 (inactive)
same,fold change,[17]; [24],1.48
same,cell count,[17]; [25],8930
same,cell count,[17]; [26],10300
same,remaining NAD,[13],10 nM (inactive)
CC(=O)O[C@H]1CC[C@]2(C)C3CC[C@]4(C)[C@@H](C5=CC(=O)OC5)[C@@H](OC(C)=O)C[C@]4(O)C3CC[C@@H]2C1 (some centres not stated),inhibition,[15],0.446% (inactive)
c1ccc2c3c([nH]c2c1)CNCC3,parasite load remaining,[19],59.9% (inactive)
same,viability,[19],85.2%
same,inhibition,[15],-0.853% (inactive)
same,fold change,[17]; stronger effect = lower value,0.984 (inactive)
same,fold change,[17]; [24],1.28
same,cell count,[17]; [25],7470
same,cell count,[17]; [26],7600
same,z-score,[18],-0.425 (inactive)
CC[C@@H](C)C(=O)O[C@H]1[C@H](O)[C@H]2[C@@H](CN3C[C@@H](C)CC[C@H]3[C@@]2(C)O)[C@@H]2C[C@]34O[C@]5(O)[C@@H](OC(=O)[C@@](C)(O)[C@@H](C)O)CC[C@@]3(C)[C@@H]5[C@@H](OC(C)=O)[C@@H](OC(C)=O)[C@H]4[C@@]21O,inhibition,[15],7.64% (inactive)
C=C[C@H]1CN2CCC1C[C@H]2[C@H](OC(=O)OCC)c1ccnc2ccc(OC)cc12 (some centres not stated),inhibition,[15],4.32% (inactive)
CC(C)CC(N(C)C)C1(c2ccc(Cl)cc2)CCC1 (configuration not stated),inhibition,[15],14.3% (inactive)
same,red/green cell ratio (normalised),[14],1.04 (inactive)
same,normalised cell number,[14]; [22],0.98
same,normalised cell number,[14]; [23],1.02
same,z-score,[12]; [20],0.37 (inactive) and 0.394 (inactive)
same,z-score,[12]; [21],0.153 and 0.475
same,remaining NAD,[13],10 nM (inactive)
same,z-score,[18],-1.39 (inactive) and -1.34 (inactive) and -2.03 (inactive)
O=c1c2ccccc2[se]n1-c1ccccc1,period change,[1],-0.02 h (inactive)
same,survival,[10],0.417 (inactive)
same,parasite load remaining,[19],54.1% (inactive) and 46.2% (inactive)
same,viability,[19],93.6% and 69.7%
same,inhibition,[11],-2% (inactive)
same,inhibition,[15],51.1% (active)
same,red/green cell ratio (normalised),[14],0.87 (inactive)
same,normalised cell number,[14]; [22],1.06
same,normalised cell number,[14]; [23],0.92
same,remaining activity,[16],-5.47% (active)
same,z-score,[12]; [20],-1.8
same,z-score,[12]; [21],2.16
same,remaining NAD,[13],10 nM (inactive)
same,z-score,[18],-1.44 (inactive)
COc1ccc(C[C@H]2NC[C@H](O)[C@H]2OC(C)=O)cc1,parasite load remaining,[19],-43.5% (inactive) and -0.655% (inactive)
same,viability,[19],60.3% and 76.2%
same,inhibition,[15],-19.6% (inactive)
same,red/green cell ratio (normalised),[14],0.63 (inactive)
same,normalised cell number,[14]; [22],0.16
same,normalised cell number,[14]; [23],0.1
same,fold change,[17]; stronger effect = lower value,0.919 (inactive) and 1.04 (inactive)
same,fold change,[17]; [24],1.66
same,cell count,[17]; [25],1170 and 1230
same,cell count,[17]; [26],1270 and 1190
same,z-score,[18],-0.88 (inactive)
